# Source: PubChem BioAssay
# An excerpt weighted towards active compounds, which were near 3.9% of everything screened.
# VHR inh abs – inhibitors of human VHR1 phosphatase (DUSP3); AID 1654; 290,000 compounds, 0.52% hits; P51452; recombinant VHR phosphatase, pNPP absorbance; inhibition, % at 13.3 µM; in the data active = inhibition above about 50%
# Autofluor counter – compound fluorescence in toxin protease inhibitor counterscreen; compound autofluorescence counterscreen, microsphere flow cytometry; active compounds read high; fluorescence intensity (concentration not given with the values); 360,000 compounds, 3.1% hits; AID 624483; in the data active = fluorescence intensity above about 16000; inconclusive = no clear call, values can overlap the other calls
# Anthrax LF prot – blocks Bacillus anthracis lethal factor protease; inhibition, % at 10 µM; AID 588501; P15917; multiplex microsphere protease cleavage assay, LF; 360,000 compounds, 0.12% hits; also: plate controls were buffer without enzyme for full effect and enzyme alone for no effect
# Target sequence (P15917 whole entry, looked up): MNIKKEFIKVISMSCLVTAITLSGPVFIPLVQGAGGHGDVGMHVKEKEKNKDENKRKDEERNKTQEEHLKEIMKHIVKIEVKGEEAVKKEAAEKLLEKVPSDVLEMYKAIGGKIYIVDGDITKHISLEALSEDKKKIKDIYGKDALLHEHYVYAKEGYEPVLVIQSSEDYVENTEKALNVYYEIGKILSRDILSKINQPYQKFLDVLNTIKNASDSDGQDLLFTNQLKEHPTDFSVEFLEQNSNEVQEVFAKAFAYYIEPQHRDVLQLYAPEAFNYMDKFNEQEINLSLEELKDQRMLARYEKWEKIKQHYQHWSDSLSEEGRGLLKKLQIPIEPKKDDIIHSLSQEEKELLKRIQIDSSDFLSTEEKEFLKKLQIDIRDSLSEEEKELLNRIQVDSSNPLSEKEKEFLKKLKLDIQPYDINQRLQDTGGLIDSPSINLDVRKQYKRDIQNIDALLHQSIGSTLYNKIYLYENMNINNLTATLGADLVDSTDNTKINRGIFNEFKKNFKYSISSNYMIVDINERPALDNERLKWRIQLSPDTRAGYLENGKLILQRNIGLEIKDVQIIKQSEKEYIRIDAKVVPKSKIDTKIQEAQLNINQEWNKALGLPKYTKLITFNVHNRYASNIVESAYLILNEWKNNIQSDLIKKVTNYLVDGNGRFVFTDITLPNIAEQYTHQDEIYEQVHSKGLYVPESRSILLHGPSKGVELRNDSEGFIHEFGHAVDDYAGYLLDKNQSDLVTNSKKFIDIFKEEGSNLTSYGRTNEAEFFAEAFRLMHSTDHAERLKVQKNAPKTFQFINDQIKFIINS
# BoNT-F LC inh – BoNT F light chain protease inhibition; Multiplex microsphere protease cleavage assay, flow cytometry; inhibition, % at 10 µM; 360,000 compounds, 0.22% hits; AID 588497; in the data active = inhibition above about 35%, passing the limit was not always enough; inconclusive = no clear call, values can overlap the other calls; also: plate controls were buffer without enzyme for full effect and enzyme alone for no effect
# SARS 3CLpro inh – SARS-CoV 3CLpro protease inhibition. P0C6X7. inhibition, % at 6 µM. AID 1706. recombinant SARS-CoV 3CLpro, quenched FRET peptide cleavage. 290,000 compounds, 0.14% hits; in the data active = inhibition above about 12%
# BoNT-A LC inh2 – blocks Botulinum neurotoxin A light chain protease; multiplex microsphere protease substrate cleavage, flow cytometry; inhibition, % at 10 µM; 360,000 compounds, 0.17% hits; AID 588499; also: plate controls were buffer without enzyme for full effect and enzyme alone for no effect
# Active calls of the source: *; ? = inconclusive; / = no result shown. Rule as the data show it, unless noted: active = inhibition above about 30%; inconclusive = no clear call, values can overlap the other calls; inactive = below that.
SMILES,VHR inh abs,Autofluor counter,Anthrax LF prot,BoNT-F LC inh,SARS 3CLpro inh,BoNT-A LC inh2
C=CCNC(=O)N1CCC(n2nccc2NC(=O)CCCc2ccccc2)CC1,55.6*,4334,-1.5,-6.1,-1.0,0.3
CC(NS(=O)(=O)c1ccc(F)cc1)C(c1cccs1)N1CCN(C)CC1 (configuration not stated),22.3,24274*,-0.1,-3.9,1.3,-2.9
CC(/C=N/NC(=O)c1ccncc1)=C\c1ccc(C(C)C)cc1,20.9,22320*,0.5,0.8,0.5,2.7
O=C(CNC(=O)c1ccc(C(F)(F)F)cc1)NC1CC1,/,3806,-4.1,-3.3,/,-0.3
O=C(N=C1SC2CS(=O)(=O)CC2N1Cc1ccc(F)cc1)C1CCCO1 (configuration not stated),33.7,5316,0.7,4.9,1.3,-0.5
CCOC(=O)c1cnn(CCOC(=O)Cc2cccs2)c1NC(=O)Cc1cccs1,1.8,22856*,-0.7,1.3,4.3,0.7
CC(C)Cc1nnc(NS(=O)(=O)c2ccccc2)s1,/,3733,-0.4,-4.3,/,0.2
O=C(CCNC(=O)c1ccccc1)Nc1ccc(Cl)c(S(=O)(=O)N2CCCCC2)c1,/,3694,5.0,-1.1,/,0.0
CC(NCc1ccc([N+](=O)[O-])cc1)C1COc2ccccc2O1 (configuration not stated),6.0,3417,-4.1,3.9,-0.1,4.6
COc1ccc(OCc2nnc(SCC(=O)Nc3cccc(C(C)=O)c3)o2)cc1,/,3779,-7.0,-4.3,/,0.3
O=S1(=O)C[C@H](N2CC[C@@H](O)C2)[C@@H](COCc2ccccc2)N1,/,6135,-7.0,-14.0,/,-0.7
COc1ccc2nc(Nc3nc(CSc4ccc(C)cc4)cc(=O)[nH]3)nc(C)c2c1,13.4,3772,-9.3,0.8,-1.8,0.2
CSc1ncccc1C(=O)OCC(=O)N1CCc2ccccc21,/,3565,-7.2,-0.8,/,-0.5
CN(C)Cc1c(C(=O)N/N=C/c2cccs2)nnn1-c1nonc1N,25.9,2887,9.9,-2.1,1.1,-0.3
Cc1cccc(NC(=O)C2CCN(S(=O)(=O)c3cccs3)CC2)n1,-7.7,17032*,-0.2,-5.4,6.6,?
O=C1OCC2=C1C(c1ccc(F)cc1)CC(=O)N2c1ccccc1 (configuration not stated),23.4,4497,-0.3,-2.8,6.5,-0.7
Cc1cccc2c1ncc1c(=O)n(-c3ccccc3)[nH]c12,56.9*,4755,-3.5,?,0.4,-6.9
COC(=O)C1=CN(C(C)C)C=C(C(=O)OC)C1c1cc(Br)c(OC)c(OC)c1,-16.0,23675*,-0.5,-5.4,3.3,-3.8
CCN(CC)CCNC(=O)c1ccc(NC(=O)/C=C/c2ccc3ccccc3n2)cc1,13.7,/,/,/,-9.1,/
O=C(CCN1C(=O)c2ccccc2C1=O)NCc1ccc(Cl)cc1,-2.7,3867,-0.2,9.0,-6.7,-1.3
O=C1CCCN2N=C(SCC(=O)Nc3ccc(F)cc3F)SC2=N1,3.0,6149,-1.0,-0.7,-0.4,-0.9
CCC(C)C(NC(=O)C1CCC(C)CC1)C(=O)NCc1ccccn1 (configuration not stated),11.6,6797,-0.8,-10.7,0.6,0.3
Cc1ccc(NC(=O)CSc2nnc(CCNC(=O)OC(C)(C)C)o2)c(C)c1,30.9,9877,8.5,-2.9,-0.7,-0.5
O=C(CSc1ncn(-c2ccccc2)n1)Nc1ccc2c(c1)OCCO2,41.4,24180*,-0.1,-2.4,-2.8,-0.6
Cc1ccc(C(=O)C[n+]2cccc3ccccc32)cc1,19.9,5828,15.9,53.3*,2.2,10.9
SMILES,VHR inh abs,Autofluor counter,Anthrax LF prot,BoNT-F LC inh,SARS 3CLpro inh,BoNT-A LC inh2
Cc1cc(C)n(-c2ncc3c(n2)N(CCO)CCOC3=O)n1,2.6,3742,3.5,35.0*,4.5,2.2
COc1ccc(CN=CC2=C(O)CC(C)(C)CC2=O)cc1,19.4,24658*,-1.9,-3.8,-3.3,-1.6
CN(C)c1nc(NS(=O)(=O)c2ccc(Cl)cc2)nc(N(C)C)n1,4.4,16435*,-2.8,-2.9,5.5,-0.3
Cc1ccc(SCCC(=O)N(C)CC(=O)Nc2c(C)cccc2C)cc1,-3.0,5456,-4.4,-13.7,-2.6,-1.3
ON=C1c2ccccc2-c2ccccc21,14.1,3753,1.4,3.2,-0.1,-2.4
CCOC(=O)CSc1nc2c(sc(=S)n2-c2ccccc2OC)c(=O)n1-c1ccccc1OC,9.5,3212,-8.9,-0.9,4.6,-3.4
O=C(CC1SC2=NCCN2C1=O)Nc1ccc(Cl)cc1 (configuration not stated),-11.2,17758*,-0.3,-6.6,0.3,-2.8
O=C(Nc1cccc(C(F)(F)F)c1)c1cc2ncc(Br)cn2n1,18.6,22276*,1.4,3.2,-2.6,4.2
Cc1ccc(C(=O)NCC(=O)OCc2nc3ccsc3c(=O)[nH]2)cc1C,/,2847,-6.1,1.9,/,-0.7
O=C1c2ccccc2C(=O)N1CCC(=O)N1CCc2ccccc21,/,22459*,-5.8,2.8,-4.2,1.4
O=C(O)C1C(c2ccccc2)C(C(=O)Oc2ccccc2)C1c1ccccc1 (configuration not stated),2.0,24658*,0.1,-5.5,3.4,-1.5
CCOC(=O)C(=CNc1cccc(N)n1)C(=O)OCC,40.8,20625*,-10.3,-1.5,-5.4,-0.7
CCOc1ccc(N2CC(=O)SC2=S)cc1,17.3,7508,6.7,2.6,-4.6,8.5
Cc1ccc(O)c(C(=O)c2cc(C#N)c(=O)n(-c3c(C)n(C)n(-c4ccccc4)c3=O)c2)c1,20.8,16705*,-1.1,0.2,-3.4,-0.6
COc1ccc(-c2cc(C(=O)Nc3c(C)nn(Cc4ccccc4Cl)c3C)no2)cc1OC,10.3,22371*,0.3,-6.4,-4.2,?
CCCNC(=O)COc1ccc(S(=O)(=O)Nc2ccc(C)cc2)cc1,0.5,22233*,-1.0,2.1,-6.0,2.0
Cc1cccnc1NC1(C(F)(F)F)N=C(c2ccccc2)NC1=O (configuration not stated),15.7,20365*,-1.7,-0.8,1.4,0.6
CCCCN(CCCC)S(=O)(=O)c1ccc(NS(=O)(=O)c2ccc(NC(C)=O)cc2)cc1,-8.1,21196*,0.7,-3.4,6.5,?
C=CCOc1ccc2nc(NC(=O)OC)[nH]c2c1,-33.1,23127*,-0.5,-4.1,5.5,-0.1
CSc1nc(NS(=O)(=O)c2ccc(F)cc2F)nn1C,14.5,5381,-1.3,0.6,-4.0,-0.2
Cc1nnc(SCC(=O)N2CCN(S(=O)(=O)c3ccc(Cl)cc3)CC2)[nH]c1=O,17.2,3310,-0.5,6.8,0.1,0.1
CN(Cc1nc(-c2ccncc2)no1)S(=O)(=O)c1ccc(Br)cc1,16.3,2858,-1.3,-3.8,-6.9,0.1
COc1ccccc1N(C)C(=O)c1cc(S(=O)(=O)N2CCCC2)cn1C,21.2,6000,-0.1,-3.7,-3.3,-1.0
Cc1noc2c1C(c1ccc(N(C)C)cc1)C1=C(CC(C)(C)CC1=O)N2 (configuration not stated),14.6,9532,-5.9,-6.3,-0.9,0.2
COC(=O)c1ccc(CS(=O)(=O)c2ccc(C)cc2)cc1,28.3,21233*,-3.5,5.2,2.1,?
CCOC(=O)c1c(-c2ccc(C)o2)csc1NC(=S)NC(=O)c1ccccc1Br,1.2,16268*,-7.5,-4.3,-3.3,0.2
